# Over roughly 68,000 sequences, “fluorescence intensity (a.u.)” has its median near 9,100; the highest 2% begin near 16,000. The sample holds the highest values, similar sequences and a random draw of the others, so the mix is not that of the screen.
# Target: OsWRKY34 (Oryza sativa, UniProt Q0JBA9 1-250)
# Assay: protein-binding microarray (RPBM); PBS, 2% BSA, 51.3 ng/ul salmon testes DNA, 50 uM zinc acetate, 200 nM TF, 25 C, 1 h; high values mean tight binding
# Conditions: protein: recombinant; tags: N-terminal polyhistidine and DsRed monomer fusion (pET32a); label: CyDye5-dUTP incorporated in the synthesized complementary strand; 3' TTTTT single-stranded linker to array surface; dsDNA, one strand shown
# In short: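 Binding signal here means per-feature fluorescence intensity in arbitrary units. The values were read on an Axon 4000B scanner after a custom Agilent array, double-stranded by primer extension with Cy5-dUTP, was incubated with 200 nM protein at 25 °C for 1 h in PBS with 2% BSA, salmon testes DNA and 50 µM zinc acetate, then washed. The proteins were transcription factors with an N-terminal polyhistidine tag and DsRed, expressed in E. coli BL21-CodonPlus and purified on Ni–NTA.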
# Sequence of OsWRKY34 (Q0JBA9 entry or part of it): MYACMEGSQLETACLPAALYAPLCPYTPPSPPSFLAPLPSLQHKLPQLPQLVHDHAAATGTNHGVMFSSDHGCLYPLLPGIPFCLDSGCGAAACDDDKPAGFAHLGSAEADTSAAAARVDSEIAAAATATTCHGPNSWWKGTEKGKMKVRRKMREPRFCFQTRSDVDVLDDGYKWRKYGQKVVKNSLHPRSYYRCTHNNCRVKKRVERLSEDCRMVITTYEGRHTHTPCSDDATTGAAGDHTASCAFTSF
row,Sequence,binding signal
1,CGCCGTTGACTTTTTAAAATTTGTTTGACCGTTCGTCTTACGGAGTCACCTAGTGCAG,30700 fluorescence intensity (a.u.)
2,GCTTCCGCCGCCGCGTCTTCTCGCCCTCGACTCCGCTCTCCGGAGTCACCTAGTGCAG,14700 fluorescence intensity (a.u.)
3,AACCTCCACACACCCGCTCATACTACAAGCTAGGTAATCACGGAGTCACCTAGTGCAG,8040 fluorescence intensity (a.u.)
4,CAACAACATCATCATCGCTCACATCCGCATCTCCACACAACGGAGTCACCTAGTGCAG,13500 fluorescence intensity (a.u.)
5,GAAGAGCCGGCTCGTTCCTCTCCTTCCCGTTCACATTTCACGGAGTCACCTAGTGCAG,8260 fluorescence intensity (a.u.)
6,TATATGTAAGCTACTTTTGTCCTATACATAAATTACTTTTCGGAGTCACCTAGTGCAG,8580 fluorescence intensity (a.u.)
7,ACATAACCCCGTCATCTCGGCGACCCTCTCTCGTGGTCGCCGGAGTCACCTAGTGCAG,8540 fluorescence intensity (a.u.)
8,CTCTCATCCGATTCCTGCGTTTTTCCTGTGGTTCAATCATCGGAGTCACCTAGTGCAG,17900 fluorescence intensity (a.u.)
9,CTATATCGCACGTACTCCGGTACCAACGATCCTATACCATCGGAGTCACCTAGTGCAG,9910 fluorescence intensity (a.u.)
10,TGACACCGTTGACTTTTTTGTCTAAAGTTTAACCATTCGTCGGAGTCACCTAGTGCAG,32400 fluorescence intensity (a.u.)
11,CTTCTTATCTCCCATATCTTAGGGTGTGTTTCGTTTTATGCGGAGTCACCTAGTGCAG,8050 fluorescence intensity (a.u.)
12,GAGTGCCATTGAATCCTTCTGTTGCGTTGACCACCAAATGCGGAGTCACCTAGTGCAG,16500 fluorescence intensity (a.u.)
13,CAGTTAGGGGTGGGCATTCGGTCAGACCGAAAAATTCGGTCGGAGTCACCTAGTGCAG,15500 fluorescence intensity (a.u.)
14,AATGTTATTACTATGCCTGGAACGTCACTTATGTATGTCTCGGAGTCACCTAGTGCAG,10500 fluorescence intensity (a.u.)
15,TATACAATTGCCTTACCTGTCCCCACCTGTCACATGCCTCCGGAGTCACCTAGTGCAG,9460 fluorescence intensity (a.u.)
16,ACCTCTTATTTGACTTTTTCACTATTTTGAAATACGAAAACGGAGTCACCTAGTGCAG,9360 fluorescence intensity (a.u.)
17,TCTCGCTCCTCATGCTCCTCTCCCGGCGGCGACGCTATGCCGGAGTCACCTAGTGCAG,8080 fluorescence intensity (a.u.)
18,CTAATTGTTTTTTTAAATAGTGTTTTGTTTTATTGAAAACCGGAGTCACCTAGTGCAG,9040 fluorescence intensity (a.u.)
19,TCTCTCTCTCGTCGTCTCGCGTCTCTTCTCTCAACCGCGACGGAGTCACCTAGTGCAG,13800 fluorescence intensity (a.u.)
20,ATGTTTGTTTGGTTGACTGCACTTGGTCCGACGGATGAAACGGAGTCACCTAGTGCAG,8720 fluorescence intensity (a.u.)
21,CGTACGCGCCCACGCCCACTCCCACGCCTTCGCGCGCGCGCGGAGTCACCTAGTGCAG,9220 fluorescence intensity (a.u.)
22,TTCTACTTCTACACCTCGCAATGAAAAAAACAAATTTGACCGGAGTCACCTAGTGCAG,8060 fluorescence intensity (a.u.)
23,TCTTTCTTCCATTGCACCTAGCTTTCATCTTCTTCTCTTCCGGAGTCACCTAGTGCAG,14200 fluorescence intensity (a.u.)
24,GGTGGGGTTGGCAGCTTTCGTGCTTGGTCAACCGGGCATGCGGAGTCACCTAGTGCAG,8520 fluorescence intensity (a.u.)
25,ACCTTAATTAATTAATCTTGTTTTCTCATGGAGTTGTCATCGGAGTCACCTAGTGCAG,10400 fluorescence intensity (a.u.)
26,GTCAAACATGTGCTAAAAAGTCAACAGTGTCAAACATTTCCGGAGTCACCTAGTGCAG,9540 fluorescence intensity (a.u.)
27,ACCATTGTCGCATGCTCACATCCCATCTTTTCCAAAGGGACGGAGTCACCTAGTGCAG,10300 fluorescence intensity (a.u.)

row,Sequence,binding signal
1,GTTGGGGTGGTTGGTTTGGGGATCCCCTGTTGTACCCTGCCGGAGTCACCTAGTGCAG,10700 fluorescence intensity (a.u.)
2,GCGTTTTTGTCTCTCTGCTCTCTGCTGCTGCTGCTGGGTCCGGAGTCACCTAGTGCAG,11300 fluorescence intensity (a.u.)
3,GGAGGAGGGGCGGCGGAGCGGGTGGTGGGGAGGCGACATGCGGAGTCACCTAGTGCAG,17900 fluorescence intensity (a.u.)
4,TTACCATGGTGCATTTACGGCTGTGATCGCTTTGTTGTACCGGAGTCACCTAGTGCAG,9370 fluorescence intensity (a.u.)
5,TCATTGTTCTCACTTCCTCGTCTTGAGCACTTGAGTCTCTCGGAGTCACCTAGTGCAG,8420 fluorescence intensity (a.u.)
6,TTTCCGCATTTCCGCTCCTCTCTTTTTTACCCTTGACATGCGGAGTCACCTAGTGCAG,8530 fluorescence intensity (a.u.)
7,GTCGCTTGTCGTTGTTGCCCTGAACTGTTGGTGCTGGTTCCGGAGTCACCTAGTGCAG,9320 fluorescence intensity (a.u.)
8,TCTCACTCTCGAGCCATCGTCTTCAGCTCGCTCATTACTGCGGAGTCACCTAGTGCAG,9030 fluorescence intensity (a.u.)
9,ATGACGCCGTTGACTTTTTGTCCAACGACCATTCATTTTACGGAGTCACCTAGTGCAG,31300 fluorescence intensity (a.u.)
10,GGGGCTAGGGTTTGGGTGGGATCTCAGCCGTCGGATCTGACGGAGTCACCTAGTGCAG,17000 fluorescence intensity (a.u.)
11,TAGCTACCTAAGCTTAGCTCACATTCTTCTCGCTTTCTCACGGAGTCACCTAGTGCAG,12000 fluorescence intensity (a.u.)
12,TTTCTTTGACTCGGTGACTTTGTGAGAGATGTTTTATGCCCGGAGTCACCTAGTGCAG,9190 fluorescence intensity (a.u.)
13,GGCGGGGTTGGGGCGGCAGGCGGCTGTGAGGTTCTTGATTCGGAGTCACCTAGTGCAG,16100 fluorescence intensity (a.u.)
14,TATCTAAATATTTGACGCCGTTGACTTTTTAAAACATGTTCGGAGTCACCTAGTGCAG,30900 fluorescence intensity (a.u.)
15,TGTGGTGGAGGCCGGCTGGGTTCTCTTGGGGTTTGGCCGGCGGAGTCACCTAGTGCAG,10400 fluorescence intensity (a.u.)
16,CATCTCCGCCGGCCGCCGTCCTCGCCATCTTCGCCGTCCTCGGAGTCACCTAGTGCAG,12600 fluorescence intensity (a.u.)
17,GAGATAGATGGGCCTGAAATGCGCCGATGGTCAGGCCTGCCGGAGTCACCTAGTGCAG,8190 fluorescence intensity (a.u.)
18,ACCGAATCCGAATCCCGCGTTTCTTTGTTGCGCGCGCGACCGGAGTCACCTAGTGCAG,10100 fluorescence intensity (a.u.)
19,ATCACTCTTCTTGGTCGTTCTTGCCATTCTTGTACCGCGACGGAGTCACCTAGTGCAG,18200 fluorescence intensity (a.u.)
20,GCCCCGAGCCGAGACCGCTGGATAATGCAGCGCTTCTTACCGGAGTCACCTAGTGCAG,20100 fluorescence intensity (a.u.)
21,TATATTTTAATATTTTAATGTATGACGTCGTTGACTTTTTCGGAGTCACCTAGTGCAG,13800 fluorescence intensity (a.u.)
22,CCAATCTAGCATTTAAATAGCCCATATTTGTCTAATTTCTCGGAGTCACCTAGTGCAG,8400 fluorescence intensity (a.u.)
23,AAATTTAAAGTAATTTGACTTTGAAAGTCAAAACTTGTAACGGAGTCACCTAGTGCAG,8600 fluorescence intensity (a.u.)
24,CGTAGGCCACGCCACCTCACCCTGTTGACCGAGTCAAACCCGGAGTCACCTAGTGCAG,11900 fluorescence intensity (a.u.)
25,GGCGAAGTACTTCTTGGTGTTGTTGCTGCCGCTGCCGGCGCGGAGTCACCTAGTGCAG,8120 fluorescence intensity (a.u.)
26,TATGCCTATCTGAATTGGTTACTGTTCGTTTTTCCACTTACGGAGTCACCTAGTGCAG,10800 fluorescence intensity (a.u.)
27,CGACATCTCTGAAACATTTCTCCTCGACCACGGCAACCCACGGAGTCACCTAGTGCAG,8630 fluorescence intensity (a.u.)

# — PMC7819943, “Rice protein-binding microarrays: a tool to detect cis-acting elements near promoter regions in rice”
